# Inconclusive results are not listed. Entries that show only a call come without a potency. A number with no mark means an inactive call. The source made the active and inactive calls. The call rests on the fitted dose curve; in most records, active means well fitted cell-killing curve with a large enough effect in the repeat runs; inconclusive means weak or mixed curves, or effect the other way; inactive means flat fitted curve, though single readings scatter.
# Experiment: cAMP Responsive Elements (CRE) small molecule agonists, cell-based qHTS assay: qHTS cell viability counter screen (AID 2060914); further: nearly all actives have a fitted effect of over 50% in size
# Settings: CRE-bla HEK293T viability, CellTiter-Glo luminescence, 5 h; series mostly up to 92.4 µM
# In short: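 Cytotoxicity counter screen multiplexed with the CRE-bla reporter assay in HEK 293T cells: 3 h compound exposure at 37 °C, followed by CellTiter-Glo luminescence measured in the same wells.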
# Potency means the concentration at half of the fitted maximal effect.
Compound,Potency,"activity change, negative = cytotoxicity"
CCOC(=O)NC(O)C(Cl)(Cl)Cl (stereo not given),inactive,
COP(=S)(OC)Oc1cc(Cl)c(Cl)cc1Cl,inactive,
COCC(=O)N(c1c(C)cccc1C)[C@H](C)C(=O)OC,inactive,
O=c1ccc(=O)[nH][nH]1,inactive,
CCNc1nc(NCC)nc(SC)n1,inactive,
CC(C)(N)Cc1ccccc1Cl,inactive,
O=C(O)c1nn(Cc2ccc(Cl)cc2Cl)c2ccccc12,inactive,
C[N+](C)=CCl,inactive,
CSc1nc(N=[N+]=[N-])nc(NC(C)C)n1,inactive,
CNN,inactive,
CC(NC(C)(C)C)C(=O)c1cccc(Cl)c1 (stereo not given),inactive,
CCOP(=S)(OCC)Oc1ccc([N+](=O)[O-])cc1,inactive,
CCOP(=S)(S)OCC,inactive,
CCCN(CCC)c1c([N+](=O)[O-])cc(S(C)(=O)=O)cc1[N+](=O)[O-],inactive,
C=CCc1ccccc1O,inactive,
CCCCCCCCCCCCCCCCCCn1cc[n+](C)c1,30.5 µM (active),
CCOC(=O)CCN(SN(C)C(=O)Oc1cccc2c1OC(C)(C)C2)C(C)C,inactive,
OCCSSCCO,inactive,
C[CH2][Hg][N]1C(=O)C2C(C1=O)C1(Cl)C(Cl)=C(Cl)C2(Cl)C1(Cl)Cl (stereo not given),,14.8% [at 18.9 µM]
Cc1ccc(N)cc1C,inactive,

Compound,Potency,"activity change, negative = cytotoxicity"
CCC(Cl)[N+](=O)[O-] (stereo not given),inactive,
C1=Cc2cccc3cccc1c23,inactive,
Cc1ccc(O)c(C)c1,inactive,
C=CCOC(N)=O,inactive,
Clc1ccc(-c2ccc(Cl)c(Cl)c2Cl)c(Cl)c1Cl,inactive,
Oc1cccc2cccnc12,inactive,
CC(C)COC(=O)c1ccccc1C(=O)OCC(C)C,inactive,
Nc1ccc(N=Nc2ccc(-c3ccc(N=Nc4c(S(=O)(=O)O)cc5cc(S(=O)(=O)O)c(N=Nc6ccccc6)c(O)c5c4N)cc3)cc2)c(N)c1,inactive,
CC(Cc1ccccc1)NCCCCl (stereo not given),inactive,
CN/C(=N\[N+](=O)[O-])NCC1CCOC1 (stereo not given),inactive,
O=S(=O)(O)OOS(=O)(=O)O,inactive,
O=C(N[C@H]1CN2CCC1CC2)c1cc2ccoc2cn1,inactive,
CC(Oc1ccc(Cl)cc1Cl)C(=O)O (stereo not given),inactive,
CC(C(O)c1ccccc1)N(C)C/C=C/c1ccccc1 (stereo not given),inactive,
C=CCCl,inactive,
Oc1c(Cl)c(Cl)c(Cl)c(Cl)c1Cl,inactive,
CON(C)C(=O)Nc1ccc(Cl)cc1,inactive,
CCc1cccc(CC)c1N(COC)C(=O)CCl,inactive,
CCOC(=O)NC(C)(C)Cc1ccc(Cl)cc1,inactive,
CN1C(=O)[C@@H](NC(=O)c2cc3ccccc3[nH]2)N=C(c2ccccc2)c2ccccc21,inactive,

# Source: PubChem BioAssay (Tox21)
